The record followed here is PubChem BioAssay (EPA / NIEHS).

Structures are written as SMILES. Records with an inconclusive call do not appear. Active and inactive are the calls of the source. How the source made its calls: active means hit-call score of the fitted dose curve at least 0.9, where 1 is the maximum; inconclusive means response in the unintended direction; inactive means score below 0.9.

This test deals with PGR (gene 5241) (UniProt P06401). The test is described as follows: TOX21_PR_BLA_Followup_Agonist_ratio: Tox21 HEK293 Progesterone Receptor (PR) Agonism Beta-lactamase Follow-Up Assay, Ratio (AID 2283933). Here is the method: TOX21_PR_BLA_Followup is a secondary assay for specificity for the TOX21_PR_BLA_Agonist assay. To differentiate true PR agonists from cytotoxic substances, this follow up assay is multiplexed with a cell viability assay. The compounds were also tested for auto fluorescence that may interfere with the biological target readout resulting in potential false positives and/or negatives. To identify the compounds that stimulate PR signaling, a PR-UAS-bla GripTite cell line i.e. PR-UAS-bla HEK293T (Invitrogen, Carlsbad, CA, USA) containing a beta-lactamase reporter gene under the control of an UAS response element was used to screen Tox21 10K compound library. The cytotoxicity of the Tox21 compound library against the PR-bla cell line was tested in parallel by measuring the cell viability using CellTiter-Glo assay in the same wells. TOX21_PR_BLA_Followup_Agonist_ratio is an assay readout measuring reporter gene via receptor activity and designed using inducible reporter (beta lactamase induction) detected with GAL4 b-lactamase reporter gene. The signal is derived from the ratio of cleaved (ch2) to uncleaved (ch1) reporter gene substrate used as the measure of target activity.Data from the assay component TOX21_PR_BLA_Followup_Agonist_ratio was analyzed into 1 assay endpoint. This assay endpoint, TOX21_PR_BLA_Followup_Agonist_ratio, was analyzed in the positive analysis fitting direction relative to DMSO as the negative control and baseline of activity. Using a type of inducible reporter, measures of receptor for gain-of-signal activity can be used to understand the reporter gene at the pathway-level as they relate to the gene NR3C3. Furthermore, this assay endpoint can be referred to as a primary readout, because this assay has produced multiple assay endpoints where this one serves a reporter gene function. To generalize the intended target to other relatable targets, this assay endpoint is annotated to the nuclear receptor intended target family, where the subfamily is steroidal.
Chain of PGR (gene 5241) (P06401 whole entry, looked up): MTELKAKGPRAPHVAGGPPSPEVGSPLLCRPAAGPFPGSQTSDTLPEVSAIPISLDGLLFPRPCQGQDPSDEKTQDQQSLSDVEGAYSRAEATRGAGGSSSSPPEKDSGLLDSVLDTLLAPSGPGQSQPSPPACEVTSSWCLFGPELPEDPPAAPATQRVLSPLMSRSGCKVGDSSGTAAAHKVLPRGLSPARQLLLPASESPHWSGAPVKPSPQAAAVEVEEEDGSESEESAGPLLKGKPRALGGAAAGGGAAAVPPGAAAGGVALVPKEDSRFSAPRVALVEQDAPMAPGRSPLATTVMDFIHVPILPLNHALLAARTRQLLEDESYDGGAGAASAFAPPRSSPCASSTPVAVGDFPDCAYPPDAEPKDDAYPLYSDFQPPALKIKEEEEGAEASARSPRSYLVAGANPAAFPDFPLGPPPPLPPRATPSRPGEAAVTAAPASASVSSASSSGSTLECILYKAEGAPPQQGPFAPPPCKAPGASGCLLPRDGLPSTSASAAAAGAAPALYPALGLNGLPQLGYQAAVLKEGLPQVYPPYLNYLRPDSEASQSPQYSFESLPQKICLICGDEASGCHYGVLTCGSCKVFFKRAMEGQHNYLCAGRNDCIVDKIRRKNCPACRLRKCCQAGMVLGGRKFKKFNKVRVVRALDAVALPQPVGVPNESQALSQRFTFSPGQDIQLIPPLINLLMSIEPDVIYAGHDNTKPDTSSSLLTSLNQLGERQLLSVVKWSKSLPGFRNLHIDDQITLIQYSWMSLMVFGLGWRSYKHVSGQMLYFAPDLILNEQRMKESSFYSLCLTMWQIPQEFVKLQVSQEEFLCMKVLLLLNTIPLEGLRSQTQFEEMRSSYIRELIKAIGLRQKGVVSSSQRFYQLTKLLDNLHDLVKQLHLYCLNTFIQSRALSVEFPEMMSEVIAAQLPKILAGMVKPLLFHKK
Assay Protocol: PR-UAS-bla HEK 293T cells were dispensed at 3,000 cells/5 uL of assay medium containing 2% charcoal stripped FBS per well into black wall/clear-bottom 1536-well plates using a Multidrop Combi (ThermoFisher Scientific, Waltham, MA) dispenser. After the assay plates were incubated at a 37C and 5% CO2 for 6hr, 23 nL of compounds dissolved in DMSO, positive controls or DMSO only was transferred to the assay plate by a Pintool station (Kalypsys, San Diego, CA). The plates were incubated at 37C and 5% CO2 for 16hr. Then 1 uL of LiveBLAzer B/G FRET substrate was added using a BioRAPTR FRD (Flying Reagent Dispenser, Aurora Discovery, San Diego, CA). After the plates were incubated at room temperature for 2 hours, fluorescence intensity was measured by an Envision plate reader (PerkinElmer, Shelton, CT).
As for `C=C1C(CCl)(CCl)C2(Cl)C(Cl)C(Cl)C1(Cl)C2(Cl)Cl` (stereo not drawn), the result was inactive. With `CC(=O)OCC(=O)[C@@]1(O)CC[C@H]2[C@@H]3CCC4=CC(=O)C=C[C@]4(C)[C@@]3(F)[C@@H](O)C[C@@]21C`, the AC50 (in general, the midpoint of the concentration-response curve, whichever way the signal moves) was 16.9 µM (active). Regarding `CCC(=C(CC)c1ccc(O)cc1)c1ccc(O)cc1`, the outcome was inactive. Still for that read-out and setting: with `CC(=O)OCC(=O)[C@@]1(O)CC[C@H]2[C@@H]3CCC4=CC(=O)C=C[C@]4(C)[C@H]3[C@@H](O)C[C@@]21C` the entry was “inactive”; with `NC(=O)n1c(O)c(C(=O)c2cccs2)c2cc(Cl)ccc21`, “inactive”; with `COC(=O)C1=C(C)NC(C)=C(C(=O)OCCN2CCN(C(c3ccccc3)c3ccccc3)CC2)C1c1cccc([N+](=O)[O-])c1` (stereo not drawn), “inactive”. The same measure, in the same setting: with `CC(C)C[C@H](NC(=O)[C@H](Cc1ccccc1)NC(=O)c1cnccn1)B(O)O` the entry was “inactive”; with `CCn1c2ccccc2c2cc([N+](=O)[O-])ccc21`, “inactive”. On the same count and under the same terms, the same measure for `Cc1cc(C)c(C=C2C(=O)Nc3ccccc32)[nH]1`: “inactive”. In the case of `COC(=O)C1=C(C)NC(COC(N)=O)=C(C(=O)OC(C)C)C1c1cccc(Cl)c1Cl` (stereo not drawn), the AC50 is 23 µM (active). `O=C(Nc1ccc(Cl)c(Cl)c1)C1CC1`: the outcome was inactive. The same measure, in the same setting: the same measure for `Oc1ccc(N=Nc2ccccc2)cc1`: “inactive”. As to `CC(C)C[C@H](NC(=O)[C@H](CCc1ccccc1)NC(=O)CN1CCOCC1)C(=O)N[C@@H](Cc1ccccc1)C(=O)N[C@@H](CC(C)C)C(=O)[C@@]1(C)CO1`, the outcome was inactive.
